For 13 compounds, outcome and AC50 results are on record in PubChem BioAssay (EPA / NIEHS).

Inconclusive results are not listed. Active and inactive are the calls of the source. How the source made its calls: active means hit-call score of the fitted dose curve at least 0.9, where 1 is the maximum; inconclusive means response in the unintended direction; inactive means score below 0.9.

Experiment [1] in a line: Tanguay_ZF_120hpf_ActivityScore_legacy: (Legacy) Oregon State University Tanguay Lab 120 Hour Post-fertilization zebrafish Assay Score for Activity (AID 2283742). The gist of the method:
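Dechorionated 5D embryos, one per well, static exposure 6–120 hpf, 28C, sealed and dark; final DMSO 0.64% (vol/vol). Brightfield binary scoring of mortality plus 18 endpoints; gain-of-signal fit versus DMSO baseline.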

In experiment [2] the target is Luciferin 4-monooxygenase (Photinus pyralis) (UniProt P08659). Kind of experiment: CCTE_Simmons_QuantiLum_inhib_2: CCTE's Firefly Luciferase Inhibition Assay, Simmons Lab (AID 2283767).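 On AC50: potency for inhibitors that lower luciferase luminescence relative to DMSO.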 The gist of the method: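 Eight-point titrations of each chemical, 5 nM–87.5 uM final in 0.5% DMSO, were run in three biological replicates against recombinant luciferase for 30 min at 37C. Bioluminescence signal loss, read on reagent injection, gave the inhibition endpoint.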
Chain of Luciferin 4-monooxygenase (Photinus pyralis) (P08659 whole entry, looked up): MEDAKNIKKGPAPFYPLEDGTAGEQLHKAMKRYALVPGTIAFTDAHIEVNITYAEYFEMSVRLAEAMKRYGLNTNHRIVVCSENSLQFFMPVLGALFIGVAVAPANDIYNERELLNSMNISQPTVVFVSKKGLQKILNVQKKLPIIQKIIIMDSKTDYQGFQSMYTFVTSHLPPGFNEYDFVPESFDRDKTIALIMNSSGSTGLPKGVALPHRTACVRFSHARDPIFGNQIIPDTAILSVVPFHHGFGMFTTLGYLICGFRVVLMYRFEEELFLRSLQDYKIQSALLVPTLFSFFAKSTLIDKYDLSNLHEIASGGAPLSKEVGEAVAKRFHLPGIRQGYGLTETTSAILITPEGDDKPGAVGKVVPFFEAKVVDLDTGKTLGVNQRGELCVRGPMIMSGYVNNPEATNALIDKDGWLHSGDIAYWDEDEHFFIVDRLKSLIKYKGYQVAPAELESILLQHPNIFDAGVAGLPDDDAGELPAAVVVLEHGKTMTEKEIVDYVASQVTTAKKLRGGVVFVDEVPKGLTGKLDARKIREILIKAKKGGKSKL

A short description of experiment [3]: ACEA_AR_antagonist_AUC_viability: ACEA Biosciences xCELLigence Real-Time Cell Analysis on Androgen Receptor Antagonism for Viability (AID 2283776).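 Further: 22Rv1 human prostate cancer cells growing on impedance electrode plates; area under impedance growth curve at 80 h after dosing as viability; hits lower the growth signal relative to DMSO meaning cytotoxicity.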 The method in brief: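 22Rv1 prostate cells, continuous dosing up to 100 uM final (0.5% DMSO max), duplicate plates. Growth measured by impedance; AUC at 80 h, loss of signal vs DMSO.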
Experiment [4] is described as follows: ACEA_AR_agonist_AUC_viability: ACEA Biosciences xCELLigence Real-Time Cell Analysis on Androgen Receptor Agonism for Viability (AID 2283775).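 On AC50: viability read 80 hours after compound addition.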 The method in brief: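 Viability endpoint from xCELLigence impedance in 22Rv1 prostate cells at 80 h. Eight-point series, 100 uM maximum final.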
Experiment [5] is described as follows: ArunA_Migration_hNP: ArunA Biomedical's Oris Neuroprogenitor (hNP) Cell Migration Assay (AID 2283754). The gist of the method:
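Readout is calcein-AM fluorescence (ex494/em517) of cells migrating into the detection zone, relative to DMSO. hNP1 cells (H9-derived) grown on Matrigel behind stoppers 16 h, then stoppers pulled and chemical applied 72 h; cytochalasin D as control.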

Experiment [6] in a line: ArunA_Migration_hNC: ArunA Biomedical's Oris Neural Crest (hNC) Cell Migration Assay (AID 2283755). The method in brief: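 Calcein-AM fluorescence (ex494 nm/em 517 nm) in the stopper-defined detection zone quantifies migration of hNC cells after 72 h chemical exposure; 60,000 cells/well plated on Matrigel with LIF and bFGF, 16 h pre-incubation. DMSO baseline.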
The nature of experiment [7]: ArunA_NOG_NucleusCount: ArunA Biomedical's Neurite Outgrowth (NOG) Assay for Nucleus Count (AID 2283756). The method in brief: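 Viable neuron count, from Hoechst nuclei passing size and intensity gates, imaged at 20x on differentiated H9-derived human neurons. Exposure lasted 48 h from seeding; activity was scored relative to DMSO.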
Experiment [8] in a line: ArunA_CellTiter_hNC: Viability Assessment in the ArunA Biomedical's Oris Neural Crest (hNC) Cell Migration Assay (AID 2283752). The method in brief:
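Cytotoxicity endpoint run alongside the migration assay: neural crest cells on Matrigel, 60,000 per well, preincubated 16 h at 37C, treated 72 h; CellTiter Aqueous One signal loss relative to DMSO.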

Experiment [9] can be described thus: ArunA_CellTiter_hNP: Viability Assessment in the ArunA Biomedical's Oris Neural Crest (hNC) Cell Migration Assay (AID 2283753). The gist of the method: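 Viability read with CellTiter 96 Aqueous One after 72 h chemical exposure of human hNP1 neuroprogenitors, which were plated on Matrigel in LIF/bFGF medium 16 h beforehand. Endpoint fitted in positive direction relative to DMSO.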

Experiment [10] is described as follows: ArunA_NOG_NeuriteLength: ArunA Biomedical's Neurite Outgrowth (NOG) Assay for Neurite Length (AID 2283757). The method in brief: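 Total neurite length per neuron, from traced βIII-tubulin-labelled processes longer than 10 um on viable Hoechst-gated cells, was scored as decrease from DMSO. Cells were hESC (H9)-derived neurons given 48 h chemical exposure immediately after seeding.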

The nature of experiment [11]: ArunA_NOG_NeuritesPerNeuron: ArunA Biomedical's Neurite Outgrowth (NOG) Assay for Neurites Per Neuron (AID 2283758). The gist of the method: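 Differentiated human H9-derived neurons exposed to chemicals for 48 h from seeding, then stained with Hoechst and βIII-tubulin/DyLight 488. Automated imaging counted neurites (processes >10 um) per valid neuron; loss of signal versus DMSO scored.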

The nature of experiment [12]: ArunA_NOG_BranchPointsPerNeurite: ArunA Biomedical's Neurite Outgrowth (NOG) Assay for Branch Points Per Neurite (AID 2283759). The gist of the method:
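Automated image analysis traced neurites (processes >10 um) from valid cell bodies after Hoechst and βIII-tubulin staining. hNN cells from H9 embryonic stem cells, 48 h exposure. Fitted bidirectionally against DMSO.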

For the compound `CS(=O)(=O)c1ccc([C@@H](C[C@H]2CCC(=O)C2)C(=O)Nc2cnccn2)cc1Cl`, in experiment [1], the result was inactive.
For the compound `C/C=C/C=C/C(=O)O`, the call in [1], in [2] and in experiment [3] was inactive.
Turning to `O=C1c2c(O)cccc2Cc2cccc(O)c21`, the outcome in experiment [1], in [2] and in experiment [3] was inactive.
Regarding `Cc1ccc(C(C)(C)C)c(O)c1`, the compound was called inactive in experiment [1], in experiment [2], in [4] and in [3].
A word on the AC50: it is the midpoint of the concentration-response curve, whichever way the signal moves. Take `Cc1c(C)c2c(c(C)c1O)CCC(C)(COc1ccc(CC3SC(=O)NC3=O)cc1)O2` (stereo not drawn): the outcome in experiment [1] and in [2] was inactive. The AC50 in [4] and in experiment [3] was 50 µM (active) in each case.
`O=C1OC(c2ccc(O)cc2)(c2ccc(O)cc2)c2ccccc21`: the compound was called inactive in experiment [1], in experiment [7] and in experiment [2]. Moreover, the half-maximal activity concentration (AC50) in [5] was 26.9 µM (active); in experiment [6] it was 15.9 µM (active); in experiment [4], 21.1 µM (active); in experiment [3] it was 19.8 µM (active).
Consider `Nc1nc(=S)c2[nH]cnc2[nH]1`, for which the result in experiment [1] was inactive. For the same compound, the AC50 in experiment [2] was 11.2 µM (active); in [4], 0.655 µM (active); in experiment [3], 0.212 µM (active).
On to `C=CCc1ccc(OC)c(OC)c1`, for which the outcome in [1] was inactive.
In the case of `CCOCCOCCO`, the result in experiment [1] and in [4] was inactive.
In the case of `Cc1ccc(-c2cc(C(F)(F)F)nn2-c2ccc(S(N)(=O)=O)cc2)cc1`, the compound was classed as inactive in experiment [1]. Also, the AC50 was 70.4 µM (active) in experiment [8]; 76.5 µM (active) in experiment [9]; 81.9 µM (active) in experiment [5]; 78.7 µM (active) in [6]; 7.13 µM (active) in [7]; 12.9 µM (active) in [10]. The values for the AC50 in [11], in experiment [4] and in experiment [3] were 13.9 µM (active), 17.7 µM (active) and 15.9 µM (active), respectively.
For `O=C1O[C@H]([C@H](O)CO)C(O)=C1O`, the call in experiment [1], in [2] and in experiment [4] was inactive.
With `COC(=O)[C@H]1[C@H]2C[C@@H]3c4[nH]c5cc(OC)ccc5c4CCN3C[C@H]2C[C@@H](OC(=O)c2cc(OC)c(OC)c(OC)c2)[C@@H]1OC`, the compound was classed as inactive in experiment [1], in experiment [5], in [7], in experiment [10], in [11] and in experiment [12]. Also, the outcome in [2] was inactive. For the same compound, the AC50 is 81.8 µM (active) in experiment [9], 50 µM (active) in [6], 42.2 µM (active) in experiment [4] and 33 µM (active) in experiment [3].
Regarding `CCCCC(CC)COP(=O)(OCC(CC)CCCC)OCC(CC)CCCC` (stereo not drawn), the compound was called inactive in [1], in [9], in experiment [5], in experiment [6], in experiment [7] and in experiment [10]. For the same compound, the outcome in [11] and in experiment [12] was inactive. Besides, the AC50 in [4] was 17.6 µM (active); in experiment [3] it was 16.8 µM (active).
